# Results filed as inconclusive are left out. Activity calls are given as the source filed them. How the source made its calls: active means hit-call score of the fitted dose curve at least 0.9, where 1 is the maximum; inconclusive means response in the unintended direction; inactive means score below 0.9.
# Biological target: rabbit Imidazoline 2 Central (I2C), CKB (gene 100009085) (UniProt P00567)
# Test: NVS_ENZ_rabI2C: NovaScreen (NVS) Enzymatic Assay for rabbit Imidazoline 2 Central (I2C) (AID 2283228)
# In short: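 Rabbit brain membranes, cell-free; readout by filter-based scintillation counting 1.5 hours after dosing, loss of signal vs DMSO. Initial duplicate test at 25 uM, then concentration-response with 50 uM top concentration.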
# rabbit Imidazoline 2 Central (I2C), CKB (gene 100009085), sequence (P00567 whole entry, looked up): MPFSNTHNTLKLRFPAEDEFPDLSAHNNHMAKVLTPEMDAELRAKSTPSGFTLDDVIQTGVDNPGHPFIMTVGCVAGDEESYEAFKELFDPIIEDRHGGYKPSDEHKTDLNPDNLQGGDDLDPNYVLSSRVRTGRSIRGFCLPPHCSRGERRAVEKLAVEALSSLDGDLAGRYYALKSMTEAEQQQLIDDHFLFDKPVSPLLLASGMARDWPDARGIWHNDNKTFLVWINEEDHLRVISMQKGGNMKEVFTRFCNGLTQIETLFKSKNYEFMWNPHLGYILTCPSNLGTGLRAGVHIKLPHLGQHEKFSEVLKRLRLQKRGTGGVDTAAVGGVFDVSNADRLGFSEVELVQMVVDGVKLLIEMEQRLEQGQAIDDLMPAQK
Compound,AC50,outcome
CCCN(CC)CC1COC2(CCC(C(C)(C)C)CC2)O1 (stereo not given),13 µM (active),
CCN(CC)C(=O)C(C)Oc1cccc2ccccc12 (stereo not given),,inactive
Cc1ccc(N=CN(C)C=Nc2ccc(C)cc2C)c(C)c1,1.21 µM (active),
Cn1c(-c2ccccc2)cc(-c2ccccc2)[n+]1C,12 µM (active),

# Biological target: rat Adenylate Cyclase, Forskolin Stimulated, Adcy5 (gene 64532) (UniProt Q04400)
# Test: NVS_ENZ_rACFSKBinding: NovaScreen (NVS) Enzymatic Assay for rat Adenylate Cyclase, Forskolin Stimulated (AID 2283232)
# In short: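 Rat forebrain membrane preparation, cell-free, read 1 h after dosing by filter-based scintillation counting. Primary screen in duplicate at 25 uM; actives (e.g. ≥30% inhibition) rerun in concentration-response up to 50 uM; fit versus DMSO.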
# rat Adenylate Cyclase, Forskolin Stimulated, Adcy5 (gene 64532), sequence (Q04400 whole entry, looked up): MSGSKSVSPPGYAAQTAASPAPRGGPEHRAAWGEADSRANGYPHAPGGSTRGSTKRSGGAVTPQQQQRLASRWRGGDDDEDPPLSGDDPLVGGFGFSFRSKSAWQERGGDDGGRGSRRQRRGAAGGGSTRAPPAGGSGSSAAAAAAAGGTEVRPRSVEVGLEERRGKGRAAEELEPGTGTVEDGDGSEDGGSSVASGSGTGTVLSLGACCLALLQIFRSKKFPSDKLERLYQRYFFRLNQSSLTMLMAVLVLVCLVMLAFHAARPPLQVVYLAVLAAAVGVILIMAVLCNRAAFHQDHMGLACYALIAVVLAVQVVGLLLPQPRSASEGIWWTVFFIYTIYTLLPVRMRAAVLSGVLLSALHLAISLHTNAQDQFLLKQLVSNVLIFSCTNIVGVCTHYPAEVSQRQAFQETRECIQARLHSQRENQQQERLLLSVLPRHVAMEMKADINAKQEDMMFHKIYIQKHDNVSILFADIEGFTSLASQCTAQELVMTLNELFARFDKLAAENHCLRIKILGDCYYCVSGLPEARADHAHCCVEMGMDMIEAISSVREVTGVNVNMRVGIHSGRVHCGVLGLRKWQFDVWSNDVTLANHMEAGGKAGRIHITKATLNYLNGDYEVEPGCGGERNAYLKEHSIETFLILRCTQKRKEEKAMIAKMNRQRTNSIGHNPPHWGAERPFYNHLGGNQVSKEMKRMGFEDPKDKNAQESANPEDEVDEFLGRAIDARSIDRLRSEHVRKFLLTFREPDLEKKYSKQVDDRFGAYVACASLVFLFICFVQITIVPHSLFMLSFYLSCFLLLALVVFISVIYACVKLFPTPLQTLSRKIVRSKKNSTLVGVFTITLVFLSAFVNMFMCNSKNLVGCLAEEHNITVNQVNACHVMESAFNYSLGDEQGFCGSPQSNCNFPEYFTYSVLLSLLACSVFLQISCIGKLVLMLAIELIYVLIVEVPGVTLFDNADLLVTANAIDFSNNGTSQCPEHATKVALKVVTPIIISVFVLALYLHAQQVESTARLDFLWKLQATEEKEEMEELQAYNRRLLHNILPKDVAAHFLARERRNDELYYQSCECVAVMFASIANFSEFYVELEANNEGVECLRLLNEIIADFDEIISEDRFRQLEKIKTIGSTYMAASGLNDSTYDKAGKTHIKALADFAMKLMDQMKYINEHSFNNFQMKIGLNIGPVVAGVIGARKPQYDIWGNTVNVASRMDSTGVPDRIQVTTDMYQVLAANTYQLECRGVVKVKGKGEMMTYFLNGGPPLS
row,Compound,outcome
1,O=C1C2CC=CCC2C(=O)N1SC(Cl)(Cl)Cl (stereo not given),inactive
2,CO/N=C(/C1=NOCCO1)c1ccccc1Oc1ncnc(Oc2ccccc2Cl)c1F,inactive
3,COP(=S)(OC)SCn1nnc2ccccc2c1=O,inactive

# Biological target: rat Acetylcholinesterase (AChE), Ache (gene 83817) (UniProt P37136)
# Test: NVS_ENZ_rAChE: NovaScreen (NVS) Enzymatic Assay for rat Acetylcholinesterase (AChE) (AID 2283233)
# In short: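 Rat brain membrane acetylcholinesterase activity measured colorimetrically 0.33 h after compound addition, loss of signal relative to DMSO. Primary screen in duplicate at 25 uM; actives re-run as concentration-response with 50 uM top concentration.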
# rat Acetylcholinesterase (AChE), Ache (gene 83817), sequence (P37136 whole entry, looked up): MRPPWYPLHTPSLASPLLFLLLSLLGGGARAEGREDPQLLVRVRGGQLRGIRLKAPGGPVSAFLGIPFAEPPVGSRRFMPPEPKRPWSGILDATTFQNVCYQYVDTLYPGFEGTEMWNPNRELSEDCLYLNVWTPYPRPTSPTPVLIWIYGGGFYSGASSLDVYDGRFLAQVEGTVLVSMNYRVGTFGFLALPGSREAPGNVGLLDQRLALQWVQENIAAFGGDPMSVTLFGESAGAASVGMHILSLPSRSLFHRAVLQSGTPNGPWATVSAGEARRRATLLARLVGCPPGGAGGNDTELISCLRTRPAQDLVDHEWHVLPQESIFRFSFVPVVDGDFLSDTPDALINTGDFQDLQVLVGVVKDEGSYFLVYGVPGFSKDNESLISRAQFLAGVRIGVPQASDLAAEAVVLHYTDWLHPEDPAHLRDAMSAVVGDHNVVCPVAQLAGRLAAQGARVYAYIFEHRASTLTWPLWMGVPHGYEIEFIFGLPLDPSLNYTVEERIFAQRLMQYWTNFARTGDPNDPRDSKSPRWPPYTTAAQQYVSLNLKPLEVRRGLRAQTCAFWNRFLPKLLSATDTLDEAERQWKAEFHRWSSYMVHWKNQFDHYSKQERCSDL
Compound,AC50,outcome
N#CN=C1SCCN1Cc1ccc(Cl)nc1,16.6 µM (active),
CNC(=O)Oc1cccc2ccccc12,6.15 µM (active),
O=c1n(Cl)c(=O)n(Cl)c(=O)n1Cl,,inactive
CCNC(=O)NC(=O)C(C#N)=NOC,,inactive
COP(=S)(OC)SCn1nnc2ccccc2c1=O,,inactive
CCOP(=O)(OCC)Oc1nc(Cl)c(Cl)cc1Cl,0.488 µM (active),
Nc1c(Cl)c(Cl)nc(C(=O)O)c1Cl,,inactive
CC(C)N1C(=O)N(c2ccccc2)CSC1=NC(C)(C)C,,inactive

# Biological target: rat Catechol-O-Methyl Transferase (COMT), Comt (gene 24267) (UniProt P22734)
# Test: NVS_ENZ_rCOMT: NovaScreen (NVS) Enzymatic Assay for rat Catechol-O-Methyl Transferase (COMT) (AID 2283235)
# In short: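 Cell-free enzyme activity with protein extracted from rat dorsal striatum, measured by HPLC with absorbance detection. Compounds screened at 25 uM in duplicate; actives then run in concentration-response up to 50 uM, loss of signal versus DMSO.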
# rat Catechol-O-Methyl Transferase (COMT), Comt (gene 24267), sequence (P22734 whole entry, looked up): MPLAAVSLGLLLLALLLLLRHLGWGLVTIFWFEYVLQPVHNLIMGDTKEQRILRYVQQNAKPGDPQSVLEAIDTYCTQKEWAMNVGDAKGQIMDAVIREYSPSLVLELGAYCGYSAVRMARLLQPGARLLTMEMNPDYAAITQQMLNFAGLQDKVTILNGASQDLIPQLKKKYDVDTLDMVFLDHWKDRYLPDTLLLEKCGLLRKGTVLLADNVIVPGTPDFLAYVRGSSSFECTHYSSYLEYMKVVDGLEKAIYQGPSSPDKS
Compound,outcome,AC50
O=C1C2CC=CCC2C(=O)N1SC(Cl)(Cl)Cl (stereo not given),inactive,
O=P(O)(O)CCCl,inactive,
Cc1nc(N(C)C)nc(OC(=O)N(C)C)c1C,,0.991 µM (active)
CCOP(=O)(OCC)Oc1nc(Cl)c(Cl)cc1Cl,inactive,

# Biological target: rat Constitutive Nitric Oxide Synthase (CNOS), Nos1 (gene 24598) (UniProt P29476)
# Test: NVS_ENZ_rCNOS: NovaScreen (NVS) Enzymatic Assay for rat Constitutive Nitric Oxide Synthase (CNOS) (AID 2283236)
# In short: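 Enzyme activity in rat brain membrane preparation, read 1 h after dosing by filter-based radiometric scintillation counting. Primary screen in duplicate at 25 uM; actives (e.g., ≥30% inhibition) then run in concentration-response up to 50 uM.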
# rat Constitutive Nitric Oxide Synthase (CNOS), Nos1 (gene 24598), sequence (P29476 whole entry, looked up): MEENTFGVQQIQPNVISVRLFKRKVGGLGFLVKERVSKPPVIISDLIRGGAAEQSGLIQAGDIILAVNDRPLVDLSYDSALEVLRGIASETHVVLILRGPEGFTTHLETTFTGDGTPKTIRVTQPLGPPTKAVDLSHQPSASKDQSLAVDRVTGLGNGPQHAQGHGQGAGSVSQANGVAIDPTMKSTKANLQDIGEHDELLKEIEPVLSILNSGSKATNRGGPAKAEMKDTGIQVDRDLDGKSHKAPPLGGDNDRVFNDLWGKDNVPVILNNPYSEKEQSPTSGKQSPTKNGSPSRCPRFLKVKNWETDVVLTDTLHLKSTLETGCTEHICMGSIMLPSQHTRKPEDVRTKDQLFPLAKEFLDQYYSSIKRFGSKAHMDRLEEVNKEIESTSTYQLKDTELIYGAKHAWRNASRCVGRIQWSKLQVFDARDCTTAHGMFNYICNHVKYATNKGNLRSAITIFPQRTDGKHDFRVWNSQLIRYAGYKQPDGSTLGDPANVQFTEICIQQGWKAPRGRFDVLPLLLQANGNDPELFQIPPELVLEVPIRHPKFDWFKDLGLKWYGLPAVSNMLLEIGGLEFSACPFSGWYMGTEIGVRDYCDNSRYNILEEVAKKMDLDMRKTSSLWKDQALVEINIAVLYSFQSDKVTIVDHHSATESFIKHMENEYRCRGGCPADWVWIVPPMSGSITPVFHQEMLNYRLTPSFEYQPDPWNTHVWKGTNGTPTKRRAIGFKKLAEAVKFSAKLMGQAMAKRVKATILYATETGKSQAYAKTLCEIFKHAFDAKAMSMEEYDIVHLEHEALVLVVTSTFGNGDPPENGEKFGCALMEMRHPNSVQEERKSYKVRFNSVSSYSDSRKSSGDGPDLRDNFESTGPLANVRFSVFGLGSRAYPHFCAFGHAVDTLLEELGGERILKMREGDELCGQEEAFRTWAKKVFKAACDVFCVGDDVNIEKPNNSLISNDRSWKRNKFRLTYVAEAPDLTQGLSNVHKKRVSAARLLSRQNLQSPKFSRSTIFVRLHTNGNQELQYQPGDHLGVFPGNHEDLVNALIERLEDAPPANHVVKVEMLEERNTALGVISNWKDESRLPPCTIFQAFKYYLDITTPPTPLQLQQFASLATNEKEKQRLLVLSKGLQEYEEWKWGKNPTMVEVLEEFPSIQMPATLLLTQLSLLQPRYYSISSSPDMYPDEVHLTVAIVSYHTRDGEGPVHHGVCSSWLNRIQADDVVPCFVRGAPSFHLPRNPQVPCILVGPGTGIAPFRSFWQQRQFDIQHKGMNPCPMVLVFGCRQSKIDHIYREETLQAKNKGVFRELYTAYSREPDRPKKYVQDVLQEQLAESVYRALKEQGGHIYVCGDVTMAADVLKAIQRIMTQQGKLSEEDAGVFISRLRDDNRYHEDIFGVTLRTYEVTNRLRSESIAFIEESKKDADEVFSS
Compound,outcome,AC50
COC(=O)c1c(C(F)F)nc(C(F)(F)F)c(C2=NCCS2)c1CC(C)C,inactive,
CCNC(=O)NC(=O)C(C#N)=NOC,,9.03 µM (active)
CN=C=S,inactive,
COP(=S)(OC)SCn1nnc2ccccc2c1=O,inactive,
CC(C)NC(=O)N1CC(=O)N(c2cc(Cl)cc(Cl)c2)C1=O,,25 µM (active)
CCN(CC)c1nc(C)cc(OP(=S)(OC)OC)n1,inactive,
COc1ccc(-c2ccccc2)cc1NNC(=O)OC(C)C,inactive,
CS(=O)(=O)c1ccc(C(=O)C2C(=O)CCCC2=O)c([N+](=O)[O-])c1,inactive,

# Test system: rat Monoamine Oxidase, MAO-A, Peripheral (MAOAP), gene 29253
# Test: NVS_ENZ_rMAOAP: NovaScreen (NVS) Enzymatic Assay for rat Monoamine Oxidase, MAO-A, Peripheral (MAOAP) (AID 2283237)
# In short: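 Rat liver mitochondrial membranes served as the MAO-A source, with enzyme activity measured by radiometric scintillation counting 1.17 hours after dosing. Loss of signal was fitted against DMSO; primary screen used 25 uM in duplicate, follow-up used concentration series.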
Compound,outcome,AC50
COc1cc(OC)nc(NC(=O)NS(=O)(=O)c2ncccc2OCC(F)(F)F)n1,inactive,
COC(=O)c1c(C(F)F)nc(C(F)(F)F)c(C2=NCCS2)c1CC(C)C,inactive,
Cc1nc(N(C)C)nc(OC(=O)N(C)C)c1C,,10.4 µM (active)
CCCCC(C#N)(Cn1cncn1)c1ccc(Cl)cc1 (stereo not given),inactive,
COP(=S)(OC)SCn1nnc2ccccc2c1=O,inactive,
CC(C)N1C(=O)N(c2ccccc2)CSC1=NC(C)(C)C,inactive,
COc1ccc(-c2ccccc2)cc1NNC(=O)OC(C)C,,0.31 µM (active)

# Biological target: rat Monoamine Oxidase, MAO-B, Central (MAOBC), Maob (gene 25750) (UniProt P19643)
# Test: NVS_ENZ_rMAOBC: NovaScreen (NVS) Enzymatic Assay for rat Monoamine Oxidase, MAO-B, Central (MAOBC) (AID 2283238)
# In short: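 MAO-B activity in rat brain tissue preparation, cell-free, measured radiometrically by scintillation counting 1.17 h after dosing. Screened in duplicate at 25 uM; actives then in concentration-response up to 50 uM. Loss of signal versus DMSO scored.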
# rat Monoamine Oxidase, MAO-B, Central (MAOBC), Maob (gene 25750), sequence (P19643 whole entry, looked up): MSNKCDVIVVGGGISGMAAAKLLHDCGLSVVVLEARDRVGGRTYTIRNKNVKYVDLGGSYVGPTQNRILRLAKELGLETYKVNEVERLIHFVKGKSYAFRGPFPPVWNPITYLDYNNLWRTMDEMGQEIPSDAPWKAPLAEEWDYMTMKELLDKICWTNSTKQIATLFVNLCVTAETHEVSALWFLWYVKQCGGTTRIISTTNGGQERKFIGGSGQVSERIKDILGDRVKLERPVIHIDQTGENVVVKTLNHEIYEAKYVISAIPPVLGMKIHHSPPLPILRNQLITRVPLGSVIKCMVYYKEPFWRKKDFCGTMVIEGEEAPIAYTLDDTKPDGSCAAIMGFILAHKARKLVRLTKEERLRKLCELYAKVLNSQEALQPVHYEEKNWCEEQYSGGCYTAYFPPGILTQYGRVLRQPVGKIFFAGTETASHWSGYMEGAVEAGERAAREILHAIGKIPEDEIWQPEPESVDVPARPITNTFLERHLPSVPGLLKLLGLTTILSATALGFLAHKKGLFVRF
Compound,outcome,AC50
CC1(C)CCC(=Cc2ccc(Cl)cc2)C1(O)Cn1cncn1 (stereo not given),inactive,
CNC(=O)Oc1cccc2ccccc12,,6.28 µM (active)
Cc1ccc(N=CN(C)C=Nc2ccc(C)cc2C)c(C)c1,inactive,
N#Cc1c(Cl)cccc1Cl,,25 µM (active)
N#Cc1c[nH]cc1-c1cccc2c1OC(F)(F)O2,inactive,
COc1ccc(-c2ccccc2)cc1NNC(=O)OC(C)C,,0.0452 µM (active)

# From PubChem BioAssay (EPA / NIEHS)
